Measured values from PubChem BioAssay (NCI).
About 83,000 compounds went through this panel and 20% of them were active in at least one assay; those are over-represented in the sample as a whole.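 Values shown are percent growth following 48 h exposure of cells in 96-well plates to a single concentration of compound; below 10 was considered active.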 Activity calls are given as the source filed them.

Columns and labels:
Test in all cases: NCI-60 one-dose screen, 48 h (100 = growth as untreated, 0 = no growth, -100 = all killed)
Details in all cases: 10 µM unless noted
HCT-15 colon = test system: HCT-15 colon
HT29 colon = test system: HT29 colon
SNB-75 CNS = test system: SNB-75 CNS
SNB-19 CNS = test system: SNB-19 CNS
U251 CNS = test system: U251 CNS
PC-3 prostate = test system: PC-3 prostate
SK-MEL-5 melanoma = test system: SK-MEL-5 melanoma
UACC-62 melanoma = test system: UACC-62 melanoma
LOX IMVI melanoma = test system: LOX IMVI melanoma
SK-MEL-28 melanoma = test system: SK-MEL-28 melanoma

Measured: growth

O=c1c2c(c(=O)n1O)c1c3ccc[nH]c3nc1c1nc3[nH]cccc3c12
inactive: HCT-15 colon 97% | HT29 colon 89.7% | SNB-75 CNS 87% | SNB-19 CNS 70.8% | U251 CNS 64.6% | PC-3 prostate 67.7% | SK-MEL-5 melanoma 85.8% | UACC-62 melanoma 63% | LOX IMVI melanoma 72.6%

C=C1C(=O)O[C@H]2[C@H]1CC/C(CNC(=O)C(C)c1ccc(CC(C)C)cc1)=C\CC[C@@]1(C)O[C@@H]21 (stereo not given in full)
inactive: SNB-75 CNS 64.5% | SNB-19 CNS 48.9% | U251 CNS 45.2% | PC-3 prostate 16.6% | SK-MEL-5 melanoma 61.3%
active: HCT-15 colon -55.7% | HT29 colon -52.4% | UACC-62 melanoma -27.2% | LOX IMVI melanoma -80.3%

O=C(Nc1ccc(Cl)cc1)c1cc(NCc2cc(O)ccc2O)ccc1O
inactive: HCT-15 colon 68.5% | HT29 colon 88.6% | SNB-75 CNS 101% | SNB-19 CNS 91.4% | U251 CNS 71.8% | PC-3 prostate 45.2% | SK-MEL-5 melanoma 82.9% | UACC-62 melanoma 65.5% | LOX IMVI melanoma 84.3%

CC(=O)c1cc2c(N)c(C(=O)Nc3cccc4ccncc34)sc2nc1C
inactive: HCT-15 colon 87.1% | HT29 colon 104% | SNB-75 CNS 97.7% | SNB-19 CNS 95.4% | U251 CNS 101% | PC-3 prostate 80.7% | SK-MEL-5 melanoma 64.7% | UACC-62 melanoma 69.9% | LOX IMVI melanoma 102% | SK-MEL-28 melanoma 91.1%

N#Cc1c(NC(=O)NCc2ccccc2)sc2c1CCCC2
inactive: HCT-15 colon 20.3% | HT29 colon 12.8% | SNB-75 CNS 27% | SNB-19 CNS 34.1% | U251 CNS 26.1% | PC-3 prostate 26.9% | SK-MEL-5 melanoma 13.3% | UACC-62 melanoma 39.3% | LOX IMVI melanoma 24%

O=C(c1ccccc1)N1N=C(c2ccc(-n3ccc(C(F)(F)F)n3)c(F)c2)CC1c1ccc[nH]1 (stereo not given)
inactive: HCT-15 colon 100% | HT29 colon 98.8% | SNB-75 CNS 98.4% | SNB-19 CNS 99.1% | U251 CNS 98.5% | PC-3 prostate 101% | SK-MEL-5 melanoma 103% | UACC-62 melanoma 101% | LOX IMVI melanoma 101%

NC(=O)Nc1ccc(-n2cnc3cc(-c4ccc(O)cc4)ccc32)cc1
inactive: HCT-15 colon 97.8% | SNB-75 CNS 102% | SNB-19 CNS 98.7% | U251 CNS 83.4% | PC-3 prostate 96% | SK-MEL-5 melanoma 85.9% | UACC-62 melanoma 108% | LOX IMVI melanoma 104%
active: HT29 colon -7.1%

CC1(C)NCCC[C@]2(C)[C@H]3CC[C@@H]4[C@H]5[C@H](C(=O)/C=C/c6ccco6)CC[C@]5(CO)CC[C@@]4(C)[C@]3(C)CC[C@@H]12
inactive: HCT-15 colon 59.1% | HT29 colon 106% | SNB-75 CNS 83% | SNB-19 CNS 94.2% | U251 CNS 82% | PC-3 prostate 62.4% | SK-MEL-5 melanoma 93.4% | UACC-62 melanoma 87.8% | LOX IMVI melanoma 74.8% | SK-MEL-28 melanoma 104%

c1ccc2c(-c3c[nH]c4ccccc34)c3c(cc2c1)[nH]c1ccccc13
inactive: HCT-15 colon 47% | HT29 colon 72.5% | SNB-75 CNS 38.4% | SNB-19 CNS 90.9% | U251 CNS 70.1% | PC-3 prostate 69.9% | SK-MEL-5 melanoma 67.3% | UACC-62 melanoma 68.3% | LOX IMVI melanoma 60.1% | SK-MEL-28 melanoma 75.3%

COc1ccc(C(=O)/C=C/c2cc3ccccc3n3nnnc23)cc1
inactive: HCT-15 colon 97.3% | HT29 colon 110% | SNB-75 CNS 98.3% | SNB-19 CNS 99.1% | U251 CNS 101% | PC-3 prostate 103% | SK-MEL-5 melanoma 103% | UACC-62 melanoma 97.7% | LOX IMVI melanoma 104%

CC(=O)[C@@H]1CC[C@]2(CO)CC[C@]3(C)[C@H](CC[C@@H]4[C@@]5(C)CCCNC(C)(C)[C@@H]5CC[C@]43C)[C@@H]12
inactive: HCT-15 colon 81.5% | HT29 colon 68.1% | SNB-75 CNS 86% | SNB-19 CNS 99.1% | U251 CNS 108% | PC-3 prostate 86% | SK-MEL-5 melanoma 92.7% | UACC-62 melanoma 94.7% | LOX IMVI melanoma 95.6%

C=C1C(=O)O[C@H]2[C@H]1CC/C(CNC(=O)CCc1ccc(OC)cc1)=C\CC[C@@]1(C)O[C@@H]21
inactive: HCT-15 colon 37.1% | HT29 colon 12.1% | SNB-75 CNS 116% | SNB-19 CNS 80.3% | U251 CNS 87.9% | PC-3 prostate 72.1% | SK-MEL-5 melanoma 92.8% | UACC-62 melanoma 47.3% | LOX IMVI melanoma 70.3%

Cc1ncc(C(=O)Nc2ccc(CN3CCN(C)CC3)c(C(F)(F)F)c2)cc1C#Cc1cnc(N)cc1C#N
inactive: SNB-75 CNS 37% | SNB-19 CNS 74.4%
active: HCT-15 colon -65.2% | HT29 colon -86.2% | U251 CNS -98.6% | PC-3 prostate -55.6% | SK-MEL-5 melanoma -100% | UACC-62 melanoma -83.7% | LOX IMVI melanoma -99.9% | SK-MEL-28 melanoma -94.6%

O=C(Cc1ccc(/C=C/C(=O)c2nccs2)cc1)Nc1ccccc1
inactive: HCT-15 colon 78.4% | HT29 colon 72.7% | SNB-75 CNS 108% | SNB-19 CNS 84.8% | U251 CNS 47.7% | PC-3 prostate 91.7% | SK-MEL-5 melanoma 88.8% | UACC-62 melanoma 83.9% | LOX IMVI melanoma 72.4%

CC(Sc1nc2ccccc2c(=O)n1CCc1ccc(S(N)(=O)=O)cc1)C(=O)Nc1ccc(Cl)cc1 (stereo not given)
inactive: HCT-15 colon 67.9% | HT29 colon 89.5% | SNB-75 CNS 83.3% | SNB-19 CNS 90.1% | U251 CNS 84.1% | PC-3 prostate 81.7% | SK-MEL-5 melanoma 79.4% | UACC-62 melanoma 73.6% | LOX IMVI melanoma 88.3%

COc1cc(C2C3=C(COC3=O)N(CCO)c3cc4c(cc32)OCO4)cc(OC)c1OC (stereo not given)
inactive: HCT-15 colon 18.1% | SNB-75 CNS 51% | PC-3 prostate 19.6% | UACC-62 melanoma 22.2% | LOX IMVI melanoma 26.1%
active: HT29 colon 0.994% | SNB-19 CNS -2.19% | U251 CNS 2.92% | SK-MEL-5 melanoma -42.2%

COc1cc2nc(-c3ccc(C(F)(F)F)cc3)cc(OCCCN3CCCC3)c2cc1OC
active: SNB-75 CNS -19% | SK-MEL-5 melanoma -18.2% | UACC-62 melanoma -25% | LOX IMVI melanoma -53.1%
inactive: HCT-15 colon 13.1% | HT29 colon 20.9% | SNB-19 CNS 67.5% | U251 CNS 50.6% | PC-3 prostate 41.7%

CCOC(=O)c1cc(C(=O)c2ccc(OC)cc2)n2ccc(/C=C/c3cc[n+](CC(=O)c4ccc(OC)cc4)cc3)cc12
inactive: HCT-15 colon 85.9% | HT29 colon 16.5% | SNB-75 CNS 57.9% | SNB-19 CNS 31.3% | U251 CNS 53.5% | PC-3 prostate 64.1% | SK-MEL-5 melanoma 87.8% | UACC-62 melanoma 99.5%

Cc1cnc(C(=O)Nc2nc3ccc(S(=O)(=O)Nc4ccc(C5(C(F)(F)F)CC5)cc4)cc3[nH]2)cn1
inactive: HCT-15 colon 20.6% | SNB-19 CNS 30.1% | U251 CNS 21.8% | PC-3 prostate 18% | UACC-62 melanoma 35.3% | LOX IMVI melanoma 35.1%
active: HT29 colon 9.04% | SNB-75 CNS -7.96% | SK-MEL-5 melanoma -3.91%

COc1cc(C2C3CC4CCCC[C@H]4N3[C@@]3(C(=O)Nc4cc(Cl)ccc43)C2C(=O)c2nc3ccccc3[nH]2)cc(OC)c1OC (stereo not given in full)
inactive: HCT-15 colon 43.3% | HT29 colon 35.6% | SNB-75 CNS 78.8% | SNB-19 CNS 72.5% | U251 CNS 56.7% | PC-3 prostate 43.7% | SK-MEL-5 melanoma 64.6% | UACC-62 melanoma 57.5% | LOX IMVI melanoma 58.8%

CC(=O)OC[C@]12CC[C@@H](C(=O)CBr)[C@@H]1[C@H]1CC[C@@H]3[C@@]4(C)CC[C@H](OC(C)=O)C(C)(C)[C@@H]4CC[C@@]3(C)[C@]1(C)CC2
inactive: HCT-15 colon 97.1% | HT29 colon 91.8% | SNB-75 CNS 84.4% | SNB-19 CNS 114% | U251 CNS 96.7% | PC-3 prostate 75.8% | SK-MEL-5 melanoma 75.1% | UACC-62 melanoma 84.9%
active: LOX IMVI melanoma -69.6%

O=S(=O)(NCCNc1nccc(-c2c(-c3cccc(O)c3)nc3occn23)n1)c1ccc(Cl)cc1
inactive: HCT-15 colon 113% | HT29 colon 62.9% | SNB-75 CNS 109% | SNB-19 CNS 118% | U251 CNS 110% | PC-3 prostate 96.5% | SK-MEL-5 melanoma 52.2% | UACC-62 melanoma 19.2% | LOX IMVI melanoma 72.3% | SK-MEL-28 melanoma 48.2%

COc1ccc(/C=N/NC(=O)c2cnn3c2NC(c2ccccc2)C3)cc1OC (stereo not given)
inactive: HCT-15 colon 41.8% | HT29 colon 14% | SNB-75 CNS 51.6% | SNB-19 CNS 62.6% | U251 CNS 54.4% | PC-3 prostate 56.9% | SK-MEL-5 melanoma 66.7% | UACC-62 melanoma 47.7% | LOX IMVI melanoma 56.5%

CCCCCN1C=C/C(=C\C(=O)N(C)c2ccc(OC(F)(F)F)cc2)c2ccccc21
inactive: HCT-15 colon 99.8% | HT29 colon 81.2% | SNB-75 CNS 104% | SNB-19 CNS 96.9% | U251 CNS 95.4% | PC-3 prostate 93.7% | SK-MEL-5 melanoma 96.5% | UACC-62 melanoma 89.3% | LOX IMVI melanoma 101% | SK-MEL-28 melanoma 109%

Cn1ccnc1C(=O)/C=C/c1ccc(CC(=O)Nc2ccc(F)cc2)cc1
active: HT29 colon -26% | SNB-75 CNS -7.25% | U251 CNS 9.49%
inactive: HCT-15 colon 14.1% | SNB-19 CNS 19% | PC-3 prostate 36.1% | SK-MEL-5 melanoma 34% | UACC-62 melanoma 54.3% | LOX IMVI melanoma 15.2%
